In the library only some 4.1% were active in any assay of this set; here they are far more common.
Env fusion inh: inhibitors of HIV-1 Env-driven cell-cell fusion, primary screen, HeLa-JRFL effector, CEM21 target cells, luciferase | 360,000 tested, 1.1% active | inhibition, % at 12.3 µM | AID 651610, 2012;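 active = mean replicate inhibition score of at least 50 and every replicate individually at or above 50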
ALR H2O2 inh: inhibitors of human ALR sulfhydryl oxidase, primary screen, biochemical, H2O2 detection, HRP-luminol luminescence, single point | FAD-linked sulfhydryl oxidase ALR (Homo sapiens), P55789 | purified ALR, DTT oxidation | inhibition, % (test concentration not listed) | 290,000 tested, 3.8% active | AID 485317, 2010;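 active = mean replicate inhibition above about 79%, with every replicate also reaching it, limit read from the data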
CASP6 VEID inh: human caspase-6 inhibitors, primary screen, biochemical, VEID-R110 fluorescence, single point, set 2; P55212; purified caspase-6, Z-VEID-R110 cleavage fluorescence; inhibition, % at 12.5 µM; 350,000 tested, 0.53% active;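 active = mean inhibition across replicates at least about 35%, with every replicate also reaching that limit, limit read from the data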
Target sequence (P55212 24-179 limits assumed): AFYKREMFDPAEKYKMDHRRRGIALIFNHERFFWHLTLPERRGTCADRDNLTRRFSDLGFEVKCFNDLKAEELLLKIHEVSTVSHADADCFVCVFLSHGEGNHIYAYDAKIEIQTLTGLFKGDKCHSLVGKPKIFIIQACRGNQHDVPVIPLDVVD
Target sequence (P55212 194-293 limits assumed): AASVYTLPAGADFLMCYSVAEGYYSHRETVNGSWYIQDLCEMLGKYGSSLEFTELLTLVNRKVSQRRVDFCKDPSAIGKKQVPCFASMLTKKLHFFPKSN
NSD2 inh: NSD2 histone methyltransferase inhibitors, primary screen, biochemical, AlphaScreen, single concentration, set 2 | NSD2 peptide methylation, 120 min | Histone-lysine N-methyltransferase NSD2 (Homo sapiens), O96028 | inhibition, % at 12.5 µM | AID 743445, 2014 | 310,000 tested, 0.54% active; in the data active = inhibition above about 50%
CFTR F508del cor: F508del CFTR correction, initial screen, CFBE line, single point. CFBE cells, YFP halide quenching; stimulated with forskolin plus potentiator P3; % fluorescence drop versus neutral controls. activity (quench increase), % at 7.58 µM. 350,000 tested, 0.36% active. AID 720511, 2013;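 active = mean added fluorescence quench of at least 8% versus neutral control, with both replicates also reaching 8%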;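 also: cells transiently co-express mutant CFTR-F508del with the halide-sensitive YFP; corrector assay measuring rescue of mutant channel to the surface after 24 h compound exposure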
PglD DTNB: C. jejuni PglD acetyltransferase inhibitors, primary screen, biochemical, DTNB colorimetric, single point; UDP-N-acetylbacillosamine N-acetyltransferase PglD (Campylobacter jejuni); purified PglD enzyme, DTNB colorimetric CoA detection; inhibition, % at 12.5 µM; 360,000 tested, 0.098% active; AID 602405, 2012; in the data active = inhibition above about 16%, passing the limit was not always enough
Numbers stand for hits; i = inactive; nt = no result shown; [ ] = remark or other dose.

SMILES | Env fusion inh | ALR H2O2 inh | CASP6 VEID inh | NSD2 inh | CFTR F508del cor | PglD DTNB
COc1ccc(NC(=O)Nc2ccc3c(c2)C(=O)N([C@H](C)CO)C[C@H](C)[C@H](CN(C)Cc2ccccc2)OCCCC[C@@H](C)O3)cc1 | i | nt | i | nt | i | i
CCN(C(=O)CSc1nc2ccc(C)cc2[nH]1)C1CCS(=O)(=O)C1 (configuration not stated) | i | i | i | i | i | i
COc1cccc(C(NC(=O)C2CCN(CCCOc3ccccc3)CC2)c2ccccn2)c1 (configuration not stated) | i | nt | 38 | i | i | i
O=C(CSc1c[nH]c2ccccc12)NCc1ccc2c(c1)OCO2 | i | 98 | i | nt | i | i
COc1ccc(N=Cc2nc(-c3ccco3)oc2O)cc1 | nt | 92 | nt | i | nt | i
COC(=O)C1=CO[C@@H](O[C@@H]2O[C@H](CO)[C@@H](O)[C@H](O)[C@H]2O)C2C1CC(O)O[C@H]2C (some centres not stated) | i | i | i | nt | i | i
Cn1c(SCC(=O)N2CCN(c3ccccc3)CC2)nnc1-c1ccncc1 | nt | i | nt | nt | nt | i
Cc1cc(N2CCN(C(=O)OC(C)(C)C)C[C@H]2C)ccc1N1CCS(=O)(=O)CC1 | 62 | nt | i | i | i | nt
C[C@H]1CN([C@@H](C)CO)S(=O)(=O)c2ccc(C#CC(C)(C)O)cc2O[C@@H]1CN(C)C | i | nt | i | nt | i | i
COc1ccc(NC(=O)CCc2nnc3ccc(N4CCC(C)CC4)nn23)cc1 | i | i | i | i | i | i
COc1cc(CNc2cc(C)ccc2C)cc(OC)c1OC | nt | 99 | i | i | i | i
COc1ccc2c3c(n(C)c2c1)[C@@H](CO)N(S(C)(=O)=O)CC31CN(C(=O)c2ccccn2)C1 | nt | nt | i | nt | i | nt
CS(=O)(=O)n1nc(OC(=O)c2cccs2)cc1N | nt | 89 | i | nt | i | i
O=S(=O)(c1ccc2c(c1)CCN2)N1CCCC1 | nt | 98 | i | i | i | i
Cc1nn(C)c(C)c1S(=O)(=O)N1CCCC(C(=O)N2CCN(c3ccc(Cl)cc3)CC2)C1 (configuration not stated) | 63 | i | nt | i | nt | i
CCCCC(=O)NNC(=O)N1c2ccccc2Sc2ccccc21 | i | 99 | i | i | i | i
CCc1ccc2c(c1)C(NC(C)=O)C(=O)N2CCN1CCOCC1 (configuration not stated) | i | nt | 53.8 | i | i | i
C#CCOc1ccccc1CNc1ccccc1 | i | 98 | i | i | i | nt
COc1cccc(NC(=O)N(C)C[C@H]2OCc3ccccc3-c3c(n(C)c4ccccc34)C(=O)N([C@@H](C)CO)C[C@@H]2C)c1 | 55[16.7 µM] | nt | i | nt | i | i
CCc1noc(C)c1C(=O)Nc1ccc(C)c(S(=O)(=O)N2CCCCCC2)c1 | i | i | i | i | i | nt
CO[C@H]1CN(C)C(=O)c2cc(NC(=O)C3CC3)ccc2OC[C@@H](C)N(C(=O)C2CCOCC2)C[C@H]1C | i | nt | nt | nt | i | nt
CC(/C=N/n1c(-c2cccnc2)n[nH]c1=S)=C\c1ccccc1 | i | i | nt | i | nt | i
Oc1ccc(/C=N/NC(=S)Nc2cccnc2)cc1O | nt | 99 | i | 75 | i | nt
Nc1nnc(SCC(=O)N2CCN(c3ccccc3)CC2)n1-c1ccccc1 | i | 98.2 | nt | i | nt | i
N#CC1c2ccccc2-c2ccccc2N1C(=O)c1ccccc1 (configuration not stated) | i | nt | i | i | 11 | nt
SMILES | Env fusion inh | ALR H2O2 inh | CASP6 VEID inh | NSD2 inh | CFTR F508del cor | PglD DTNB
COC(=O)c1cc(C(=O)N2CCN(c3cccc(Cl)c3)CC2)cc([N+](=O)[O-])c1 | i | i | i | i | 8.7 | nt
COc1cc(CNc2ccc(O)cc2)cc(Br)c1OCc1ccccc1F | nt | nt | nt | i | nt | i
O=C(O)/C(=C\c1cccc(F)c1)c1ccc(S(=O)(=O)N2CCCC2)s1 | nt | i | 57 | i | i | i
O=C(CSCC(=O)Nc1nc(-c2ccc3c(c2)OCO3)cs1)Nc1nccs1 | i | 99.0 | i | nt | i | i
CCn1c(O)c(C=Nc2ccccc2)sc1=S | i | i | i | i | nt | nt
CC(=O)Nc1ccc(SCC(=O)N(C)C2CCS(=O)(=O)C2)cc1 (configuration not stated) | i | 98.2 | i | i | i | i

Source: PubChem (Broad Institute)
